The structures appear in SMILES notation. Results filed as inconclusive are left out. A number with no mark means an inactive call. Calls of active or inactive are those of the source. Calls follow the shape of the dose curve; as a rule, active = well fitted activation curve with a large enough effect in the repeat runs; inconclusive = weak or mixed curves; inactive = flat fitted curve, though single readings scatter.
% is scaled to controls: 0 for no effect and ±100 for the full control effect; potency is read from the fitted curve at half-maximal effect.

The experiment in a line: A CellTox Green Cytotoxicity Assay to monitor cytotoxicity in HEK293 cells - 8 hour (AID 1224884). Also: nearly all actives have a fitted effect of over 35% in size. Conditions: CellTox Green fluorescence; series mostly up to 76.8 µM; cytotoxicity increase: at the top concentration. The source says:
National Center for Advancing Translational Sciences [NCATS]
NIH Chemical Genomics Center [NCGC]
U.S. Environmental Protection Agency [EPA]
National Institutes of Environmental Health Sciences [NIEHS]
National Toxicology Program [NTP]
Cell-based models are critical for drug discovery. Determining the natural cytotoxic effects resulting from test compounds is an essential research activity. A CellTox Green Cytotoxicity Assay to monitor cytotoxicity in real time of continues cell culture during 40 hours of the compound treatment was used to screen Tox21 10K library compounds in Hek293 cells. CellTox Green Cytotoxicity Assay is a nonlytic, homogeneous, biofluorescent method to measure cytotoxicity in cell culture after experimental manipulation. The assay system uses a proprietary asymmetric cyanine dye that is excluded from viable cells but preferentially stains the dead cell's DNA. […] Viable cells produce no appreciable increases in fluorescence. Therefore, the fluorescence signal produced by the binding interaction with dead cell DNA is proportional to cytotoxicity.
The mixture of Hek293 cell suspension and reagents were dispensed at 600cells/6 ul/well in 1536-well tissue culture treated black solid bottom plates using a Multidrop dispenser. After the assay plates were incubated at a 37 C/5% CO2 incubator for 5 hours, 23 nL of compounds dissolved in DMSO, positive and negative controls was transferred to the assay plate by a pintool work station. The plates were incubated at 37 C for 40 hours. The fluorescence intensity were measured at 0h, 8h, 16h, 24h, 32h and 40h time points using ViewLux plate reader during compound treatment.
As to `C=C(C)C(=O)OCCCCCCCCCCCCC`, the “cytotoxicity increase” value is -6.56%.

Take `C=C(C)C(=O)OCCOCCOC(=O)C(=C)C`: the “cytotoxicity increase” value was -1.52%. With `CCCCCCNC(=O)n1cc(F)c(=O)[nH]c1=O`, the “cytotoxicity increase” value is -6.48% [at 35.3 µM]. For `CCCCCCCCCCCCCCN(CCO)CCO`, the Potency was 54.9 µM (active). As for `CN1C(C(=O)Nc2ccccn2)=C(O)c2sccc2S1(=O)=O`, the “cytotoxicity increase” value is 2.95% [at 35.3 µM]. The same measure, in the same setting: under `Cc1ccccc1N=C(N)Nc1ccccc1C` stands -17.7%. As to `CCN(CC)CCNC(=O)COc1ccc(OC)cc1`, the “cytotoxicity increase” value was 5.13% [at 35.3 µM].

Consider `CC1(C)S[C@@H]2[C@H](NC(=O)C(c3ccccc3)S(=O)(=O)O)C(=O)N2[C@H]1C(=O)O` (stereo not given in full), for which the “cytotoxicity increase” value is 5.9% [at 35.3 µM]. As for `Cc1cc2c(OCC(CNC(C)(C)C)OC(=O)c3ccccc3)cccc2[nH]1` (stereo not given), the “cytotoxicity increase” value was 20.5% [at 35.3 µM]. Regarding `CCC(C)COC(C)=O` (stereo not given), the “cytotoxicity increase” value was -2.2%.

With `CC1CC(C)C(=O)C1=O` (stereo not given), the “cytotoxicity increase” value was -9.01%. Regarding `O=C(CCc1ccc(O)cc1)c1c(O)cc(O)cc1O`, the “cytotoxicity increase” value is -0.615%.

Consider `OC1(c2ccccc2)CCNCC1`, for which the “cytotoxicity increase” value is 7.41% [at 35.3 µM]. For `CC[C@]1(O)C[C@H]2CN(CCc3c([nH]c4ccccc34)[C@@](C(=O)OC)(c3cc4c(cc3OC)N(C=O)[C@H]3[C@@](O)(C(=O)OC)[C@H](OC(C)=O)[C@]5(CC)C=CCN6CC[C@]43[C@@H]65)C2)C1`, the “cytotoxicity increase” value is -4.73% [at 35.3 µM]. As for `O=C(O)C[C@H](NC(=O)OCc1ccccc1)C(=O)O`, the “cytotoxicity increase” value was -12.9%. For the compound `C(=C\c1ccccc1)/c1ccccc1`, the “cytotoxicity increase” value was 22.1%. Still for that read-out and setting: for `COc1ccccc1Oc1c(NS(=O)(=O)c2ccc(C(C)(C)C)cc2)nc(-c2ncccn2)nc1OCCO` the value was 0.315% [at 35.3 µM]; for `Nc1ccc(N=Nc2ccccc2)c(N)c1`, -11.6%. Turning to `CCOc1ccc(Cc2nccc3cc(OCC)c(OCC)cc23)cc1OCC`, the “cytotoxicity increase” value is 6.82% [at 35.3 µM]. Turning to `NNC(=O)CP(=O)(c1ccccc1)c1ccccc1`, the “cytotoxicity increase” value is -16.2% [at 35.3 µM].

As for `COc1cc(N)c(Cl)cc1C(=O)NC1CCN(CCCOc2ccc(F)cc2)CC1OC` (stereo not given), the “cytotoxicity increase” value is -4.85% [at 35.3 µM].

For `CC(C)C[C@H](NC(=O)[C@H](CCc1ccccc1)NC(=O)CN1CCOCC1)C(=O)N[C@@H](Cc1ccccc1)C(=O)N[C@@H](CC(C)C)C(=O)[C@@]1(C)CO1`, the “cytotoxicity increase” value is 4.22% [at 35.3 µM]. As for `C=C(C)CCCC(C)CCO` (stereo not given), the “cytotoxicity increase” value is 1.73%. Regarding `O=[N+]([O-])c1cc(C2CCCCC2)c(O)c([N+](=O)[O-])c1`, the “cytotoxicity increase” value is -2.82%. For the compound `CC(=O)OCC[N+](C)(C)C`, the “cytotoxicity increase” value was -5.37% [at 35.3 µM]. In the case of `CCOC(=O)c1ccccc1C(=C1C=C(Br)C(=O)C(Br)=C1)c1cc(Br)c(O)c(Br)c1`, the “cytotoxicity increase” value was 0.636% [at 35.3 µM]. As for `CC1(C)[C@@H](OC(=O)CCC(=O)O)CC[C@]2(C)[C@H]3C(=O)C=C4[C@@H]5C[C@@](C)(C(=O)O)CC[C@]5(C)CC[C@@]4(C)[C@]3(C)CC[C@@H]12`, the “cytotoxicity increase” value was -6.15% [at 35.3 µM]. As to `O=C1C(=O)c2ccccc2C(O)=C1C1CCC(c2ccc(Cl)cc2)CC1` (stereo not given), the “cytotoxicity increase” value was 1.86% [at 35.3 µM]. In the case of `CC(CN(C)C)C(C)(O)Cc1ccc(Cl)cc1` (stereo not given), the “cytotoxicity increase” value was -5.63% [at 35.3 µM]. Still for that read-out and setting: for `CCCCC(CC)COP(=O)(O)O` (stereo not given) the value was 25.1%; for `Cc1cccc(N(C)C(=S)Oc2ccc3c(c2)CCC3)c1`, -13.5% [at 35.3 µM]; for `C[C@@H](O[C@H]1OCCN(Cc2n[nH]c(=O)[nH]2)[C@H]1c1ccc(F)cc1)c1cc(C(F)(F)F)cc(C(F)(F)F)c1`, 14.9% [at 35.3 µM]. In the case of `CCOC(=O)[C@H](CCc1ccccc1)N[C@@H](C)C(=O)N(CC(=O)O)C1Cc2ccccc2C1`, the “cytotoxicity increase” value was 2.95% [at 35.3 µM]. For the compound `O=C(Cn1ccnc1[N+](=O)[O-])NCCO`, the “cytotoxicity increase” value was 9.73% [at 35.3 µM]. Take `C=C1CCC2CC1C2(C)C` (stereo not given): the “cytotoxicity increase” value was -2.52%.

On to `CCC1CO1` (stereo not given), for which the “cytotoxicity increase” value is 0.744%. Still for that read-out and setting: for `CC(C)(O)c1ccc(CNC(=O)c2cccnc2Oc2ccc3nonc3c2)cc1` the value was -7.22%; for `CCC1(CO)COCOC1`, -20%; for `CC(C)Nc1cccnc1N1CCN(C(=O)c2cc3cc(NS(C)(=O)=O)ccc3[nH]2)CC1`, -8.87% [at 35.3 µM].

Take `CC(=O)c1cc2ccccc2s1`: the “cytotoxicity increase” value was 1.65% [at 35.3 µM].
